Reference: PubChem BioAssay AID2284084 (EPA ToxCast)
Active and inactive are the calls of the source. How the source made its calls: active means hit-call score of the fitted dose curve at least 0.9, where 1 is the maximum; inactive means score below 0.9.

These compounds were tested against human CK1alpha CK1 Kinase, CSNK1A1 (gene 1452) (UniProt P48729) (assay: ERF_TW_ENZ_hCSNK1A1: Eurofins (ERF) Enzymatic Radiometric [10 uM ATP] Assay for human CK1alpha CK1 Kinase).
Chain of human CK1alpha CK1 Kinase, CSNK1A1 (gene 1452) (P48729 whole entry, looked up): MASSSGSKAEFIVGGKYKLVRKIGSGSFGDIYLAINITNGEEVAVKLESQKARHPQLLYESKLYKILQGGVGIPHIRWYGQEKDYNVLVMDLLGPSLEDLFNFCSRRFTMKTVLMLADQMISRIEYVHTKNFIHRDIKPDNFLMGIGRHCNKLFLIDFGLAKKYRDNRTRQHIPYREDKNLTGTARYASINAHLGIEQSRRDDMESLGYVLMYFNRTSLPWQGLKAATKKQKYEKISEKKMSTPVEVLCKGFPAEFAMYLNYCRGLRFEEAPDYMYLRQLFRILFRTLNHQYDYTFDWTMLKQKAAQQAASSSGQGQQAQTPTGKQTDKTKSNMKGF
Procedure: ERF_TW_ENZ_hCSNK1A1 is a biochemical, single-readout assay that uses extracted gene-proteins in a cell-free assay. Measurements were taken 0.5 hour after chemical dosing in a 96-well plate. See CK1alpha Human CK1 Kinase Enzymatic Radiometric Assay [10 uM ATP], Panlabs.ERF_TW_ENZ_hCSNK1A1 is an assay component calculated from the ERF_TW_ENZ_hCSNK1A1 assay. It is designed to measure enzyme activity using a type of enzyme reporter as detected by scintillation counting with radiometry technology.Data from the assay component ERF_TW_ENZ_hCSNK1A1 was analyzed at the assay endpoint, ERF_TW_ENZ_hCSNK1A1, in the positive analysis fitting direction relative to DMSO as the negative control and baseline of activity. Using a type of enzyme reporter, loss-of-signal activity can be used to understand changes in enzymatic activity as they relate to gene CSNK1A1. To generalize the intended target to other relatable targets, this assay endpoint is annotated to the kinase intended target family, where the subfamily is serine/threonine kinase.
CK1alpha (h) is incubated for 120 minutes at room temperature, with KRRRALS(p)VASLPGL (SP15) as substrate, and PP1 Analog II. 1NM-PP1 as control inhibitor. Test Sample Requirements: Compound should be supplied in 100%DMSO. We require a stock solution at a concentration of at least 50x higher than the Final Assay Concentration of your cpd. […]
With `O=C(/C=C/c1ccc(O)cc1)CC(=O)/C=C/c1ccc(O)cc1` the AC50 was 0.872 µM (active).
